Measurements taken from PubChem BioAssay (NCATS).
Records with an inconclusive call do not appear. Calls of active or inactive are those of the source. The call rests on the fitted dose curve; in most records, active means well fitted curve in the direction sought with a large enough effect; inconclusive means small, poorly fitted or top-dose-only effect, or another doubt; inactive means no such curve, though single readings can be large; an effect the other way counts as inactive or inconclusive.

Experiments:
[1] = Cellular Toxicity (caspase-3) NIH 3T3 (AID 666);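 further: caspase signal read after 16 h compound exposure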
In short: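 Caspase-Glo 3/7 luminescence reported caspase activation in 1000 NIH 3T3 cells/well after 16 h compound exposure at 37 C. DMSO set basal and 100 uM tamoxifen set 100% stimulation; concentration-response modeled with the Hill equation for AC50.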

[2] = Cellular Toxicity (caspase-3) Renal Proximal Tubule (AID 667);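 further: cells exposed to compound for 16 hours at 37 °C before detection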
In short: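 AC50 derived by standard Hill fit of concentration-response data, normalized between DMSO basal and 10 uM staurosporine as 100% stimulation. Cells: primary rat kidney proximal tubule, 16 h treatment at 37 °C.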

[3] = molecular target: Cytochrome P450 3A4 (Homo sapiens) (UniProt P08684); assay: qHTS Assay for Inhibitors and Substrates of Cytochrome P450 3A4 (AID 884); further: series mostly up to about 57 µM; nearly all actives have a fitted effect of over 50% in size
In short: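 Luminescent readout of luciferin produced by CYP3A4 (20 nM) dealkylation of Luciferin-PPXE, 25 uM (its KM). NADPH-driven reaction ran 60 min at RT after 10 min compound preincubation; data scaled to 57 uM ketoconazole as 100% inhibition.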

[4] = Cell Viability - LYMP2-001 (AID 921); further: series mostly up to about 92 µM; nearly all actives have a fitted effect of over 70% in size
In short: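 Steps: seed 2500 lymphoblastoid cells/well; 5 hr, 37 C; add compound; 24 hr, 37 C; CellTiter-Glo reagent, 30 min room temperature; read luminescence. Concentration-response modeled by Hill equation for AC50.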

[5] = MultiTox-Fluor Cytotoxicity Assay - LYMP1-001 - Dead Cells (AID 946)
In short: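 Seed 2500 LYMP1-001 cells/well, incubate 5 hr at 37 C; add compound, 16 hr at 37 C; add MultiTox-Fluor reagent, 60 min RT; read dead-cell fluorescence Ex/Em=485/520. Normalize to DMSO and 15 uM tetraoctylammonium bromide.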

[6] = MultiTox-Fluor Cytotoxicity Assay - LYMP1-001 - Live Cells (AID 947)
[7] = Cell Viability - LYMP1-002 - Assay at 16 hr (AID 948)
In short: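 Seed 2500 LYMP1-002 cells per well in complete medium and hold 5 hr at 37 C. Add compound across a concentration series and incubate 16 hr at 37 C. Add CellTiter-Glo, wait 30 min at room temperature, read luminescence.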

[8] = MultiTox-Fluor Cytotoxicity Assay - LYMP1-002 - Live Cells (AID 955);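 further: cells exposed to compound for 16 hours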
In short: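 After 16 h compound exposure at 37 C, live LYMP1-002 lymphoblastoid cells (2500/well) were quantified by cleavage of cell-permeant GF-AFC substrate, read at 405/510 nm after 60 min. Concentration-response fitted with Hill equation for AC50.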

[9] = MultiTox-Fluor Cytotoxicity Assay - LYMP1-003 - Dead Cells (AID 961); further: nearly all actives have a fitted effect of over 70% in size
In short: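 LYMP1-003 lymphoblastoid, 2500 cells/well, 5 hr settle then 16 hr cpd at 37 C; MultiTox-Fluor reagent 60 min RT; Ex/Em 485/520 dead-cell signal; norm. DMSO = 0%, 15 uM tetraoctylammonium bromide = 100%; Hill AC50.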

[10] = MultiTox-Fluor Cytotoxicity Assay - LYMP1-003 - Live Cells (AID 962);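 further: cells exposed to compound for 16 hours at 37 °C; cytotoxic hits lower the live-cell protease signal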
In short: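 Live-cell protease activity (GF-AFC substrate, 405/510 nm, 60 min at room temperature) after 16 h, 37 C compound exposure of human lymphoblastoid LYMP1-003 cells; concentration-response fitted to the Hill equation for AC50.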

[11] = Cell Viability - LYMP1-003 - Assay at 24 hr (AID 963)
In short: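 Concentration-response qHTS: ATP loss measured by CellTiter-Glo luminescence after 24 h compound exposure at 37 C. Cells were LYMP1-003 human lymphoblastoid, 2500 per well. AC50 derived via standard Hill equation modeling.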

[12] = Cell Viability - LYMP1-003 - Assay at 40 hr (AID 964); further: series mostly up to about 92 µM; nearly all actives have a fitted effect of over 60% in size
In short: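 Viability is taken as cellular ATP, read by CellTiter-Glo luminescence after 40 h of compound exposure at 37 C. Cells: human lymphoblastoid line LYMP1-003 at 2500/well; AC50 values derived by Hill-equation fitting of concentration-response data.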

[13] = Cell Viability - LYMP2-003 (AID 965);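 further: cells exposed to compounds for 24 h before reading; nearly all actives have a fitted effect of over 50% in size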
In short: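 Seed 2500 lymphoblastoid cells/well; incubate 5 hr, 37 C; add compounds; incubate 24 hr, 37 C; add CellTiter-Glo, 30 min RT; read luminescence. AC50 from Hill fit.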

[14] = Cell Viability - LYMP2-005 (AID 967); further: series mostly up to about 92 µM
In short: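 Acute cytotoxicity is scored as a concentration-dependent drop in intracellular ATP in human lymphoblastoid LYMP2-005 cells after 24 h compound treatment. ATP is quantified by luciferase luminescence, and AC50 is derived by Hill-equation modelling.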

[15] = Cell Viability - LYMP2-009 (AID 968); further: series mostly up to about 92 µM; nearly all actives have a fitted effect of over 55% in size
[16] = Cell Viability - LYMP2-011 (AID 969); further: nearly all actives have a fitted effect of over 60% in size
In short: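 Cytotoxicity qHTS with ATP content as read-out: lymphoblastoid cells (2500/well) exposed to compound for 24 h at 37 C, then luciferase luminescence measured. Concentration-response data fitted with the standard Hill equation to give AC50.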

[17] = Cell Viability - LYMP2-013 (AID 970); further: series mostly up to about 92 µM; nearly all actives have a fitted effect of over 55% in size
In short: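 qHTS cytotoxicity: ATP-dependent luminescence (CellTiter-Glo, 30 min room temperature) read after 24 h compound exposure at 37 C of 2500 LYMP2-013 lymphoblastoid cells per well. Concentration-response fitted with Hill equation to give AC50.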

[18] = Cell Viability - LYMP2-015 (AID 971); further: nearly all actives have a fitted effect of over 55% in size
In short: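 Cytotoxicity readout: decrease in intracellular ATP (CellTiter-Glo luminescence) in 2500 LYMP2-015 lymphoblastoid cells/well after 24 h compound exposure at 37 C. Concentration-response data fitted with the standard Hill equation to give AC50.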

[19] = Cell Viability - LYMP2-017 (AID 972); further: series mostly up to about 92 µM; nearly all actives have a fitted effect of over 55% in size
In short: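 CellTiter-Glo luminescence (cellular ATP, 30 min RT) measured cytotoxicity after 24 hr compound treatment at 37 C. Cells were a human lymphoblastoid line, LYMP2-017, plated at 2500/well and incubated 5 hr first; concentration-response fitted with Hill equation for AC50.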

[20] = Cell Viability - LYMP2-019 (AID 973); further: nearly all actives have a fitted effect of over 55% in size
In short: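 AC50 values come from Hill-equation fits of luminescent intracellular ATP (CellTiter-Glo, 30 min, room temperature) following 24 h compound exposure at 37 C. Cells: LYMP2-019 lymphoblastoid line, 2500 per well, in complete culture medium.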

[21] = Cell Viability - LYMP2-021 (AID 974); further: nearly all actives have a fitted effect of over 55% in size
In short: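 AC50 values come from Hill-equation fits to CellTiter-Glo luminescence (ATP content), read after 24 hour compound exposure at 37 C of 2500 LYMP2-021 lymphoblastoid cells/well; tetraoctylammonium bromide as positive control.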

[22] = Cell Viability - LYMP2-023 (AID 975)
In short: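 Intracellular ATP, read by CellTiter-Glo luminescence, reports viability after 24 hr compound exposure at 37 C. 2500 lymphoblastoid cells/well (LYMP2-023) seeded 5 hr beforehand; Hill fits give AC50; positive control tetraoctylammonium bromide.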

[23] = Cell Viability - LYMP2-025 (AID 976); further: series mostly up to about 92 µM
In short: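 Cytotoxicity read as loss of intracellular ATP (luciferase luminescence) after 24 h compound treatment at 37 C. Uses LYMP2-025 lymphoblastoid cells in 1536-well format; Hill-equation modelling gives AC50; tetraoctylammonium bromide as positive control.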

[24] = Cell Viability - LYMP2-002 (AID 977); further: series mostly up to about 92 µM
In short: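 Human lymphoblastoid cells, 2500/well, complete medium; 5 h 37 C settle; compound 24 h 37 C; CellTiter-Glo, 30 min RT; luminescence. Decrease in ATP = cytotoxicity; AC50 via Hill equation.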

Measured: Potency

Cytochrome P450 3A4 (Homo sapiens), sequence (P08684 whole entry, looked up): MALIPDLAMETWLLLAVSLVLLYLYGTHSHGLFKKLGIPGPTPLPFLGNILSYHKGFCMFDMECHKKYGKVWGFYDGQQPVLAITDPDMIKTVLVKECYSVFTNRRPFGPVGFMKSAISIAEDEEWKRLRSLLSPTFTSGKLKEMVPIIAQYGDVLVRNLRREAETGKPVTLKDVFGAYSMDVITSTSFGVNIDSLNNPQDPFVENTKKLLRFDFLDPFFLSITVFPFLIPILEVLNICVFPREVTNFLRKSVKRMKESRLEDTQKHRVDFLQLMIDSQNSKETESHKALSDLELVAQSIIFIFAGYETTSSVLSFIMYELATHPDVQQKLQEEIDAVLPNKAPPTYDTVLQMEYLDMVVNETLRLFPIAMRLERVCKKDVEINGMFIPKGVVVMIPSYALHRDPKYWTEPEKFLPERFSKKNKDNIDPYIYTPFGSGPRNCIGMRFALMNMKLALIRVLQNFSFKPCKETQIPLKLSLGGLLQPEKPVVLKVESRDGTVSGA

COc1ccc(/C=C/c2cc(OC)cc(=O)o2)cc1
inactive: all assays above
